In PubChem BioAssay (NCI):
About 83,000 compounds went through this panel and 20% of them were active in at least one assay; those are over-represented in the sample as a whole.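 Activity criterion: percent growth below 10, measured after cells in 96-well plates were exposed to a single compound concentration for 48 hours.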

Experiments:
Test in all cases: NCI-60 one-dose screen, 48 h (100 = growth as untreated, 0 = no growth, -100 = all killed)
NCI-H23 lung = settings: 10 µM unless noted
NCI-H226 lung = settings: 10 µM unless noted
NCI-H322M lung = settings: 10 µM unless noted
HOP-62 NSCLC = settings: 10 µM unless noted
NCI-H460 lung = settings: 10 µM unless noted
786-0 renal = settings: 10 µM unless noted
COLO 205 colon = settings: 10 µM unless noted
DU-145 prostate = settings: 10 µM unless noted
K-562 leukemia = settings: 10 µM unless noted
MALME-3M melanoma = settings: 10 µM unless noted
MDA-MB-231 breast = settings: 10 µM unless noted
RXF 393 renal = settings: 10 µM unless noted
SF-268 CNS = settings: 10 µM unless noted
SF-295 CNS = settings: 10 µM unless noted
SF-539 CNS = settings: 10 µM unless noted
M14 melanoma = settings: 10 µM unless noted
A549/ATCC NSCLC = settings: 10 µM unless noted
UACC-257 melanoma = settings: 10 µM unless noted
HOP-92 NSCLC = settings: 10 µM
NCI-H522 lung = settings: 10 µM

Measured: growth

CCCCCCCCCC(C)NC(=O)CCl (configuration not stated)
inactive: NCI-H23 lung 90% | NCI-H226 lung 96.5% | NCI-H322M lung 96.6% | HOP-62 NSCLC 102% | NCI-H460 lung 107% | 786-0 renal 93.1% | COLO 205 colon 113% | DU-145 prostate 102% | K-562 leukemia 97.3% | MALME-3M melanoma 93.8% | MDA-MB-231 breast 93% | RXF 393 renal 101% | SF-268 CNS 95.1% | SF-295 CNS 99.8% | SF-539 CNS 99.9% | M14 melanoma 107%

C=CCC(CCC(CC=C)C(=O)OCC)C(=O)OCC (configuration not stated)
inactive: NCI-H23 lung 108% | NCI-H226 lung 104% | NCI-H322M lung 83.3% | HOP-62 NSCLC 103% | NCI-H460 lung 105% | A549/ATCC NSCLC 106% | 786-0 renal 98.5% | DU-145 prostate 110% | K-562 leukemia 108% | MALME-3M melanoma 96.2% | MDA-MB-231 breast 107% | RXF 393 renal 108% | SF-268 CNS 105% | SF-295 CNS 91.9% | SF-539 CNS 105% | UACC-257 melanoma 113% | M14 melanoma 102%

CCOC(=O)C(C)C(C)(O)c1ccccc1 (configuration not stated)
inactive: NCI-H23 lung 98.5% | NCI-H226 lung 94.1% | NCI-H322M lung 93.2% | HOP-62 NSCLC 109% | NCI-H460 lung 103% | 786-0 renal 94.1% | COLO 205 colon 112% | DU-145 prostate 110% | K-562 leukemia 100% | MALME-3M melanoma 84.2% | MDA-MB-231 breast 103% | RXF 393 renal 103% | SF-268 CNS 98.6% | SF-295 CNS 103% | SF-539 CNS 105% | M14 melanoma 96.3%

CCN(CC)CCNc1ncnc2c1cnn2-c1ccc(Cl)cc1
inactive: NCI-H23 lung 76.5% | NCI-H226 lung 100% | NCI-H322M lung 92.8% | HOP-62 NSCLC 114% | NCI-H460 lung 85% | 786-0 renal 106% | COLO 205 colon 15.9% | DU-145 prostate 94.5% | K-562 leukemia 45% | MALME-3M melanoma 88.9% | MDA-MB-231 breast 61.1% | SF-268 CNS 81.7% | SF-295 CNS 85.7% | SF-539 CNS 70%

CCOc1ccc(Br)cc1/C=C(\C#N)c1ccc([N+](=O)[O-])cc1
inactive: NCI-H23 lung 87.6% | NCI-H226 lung 81.2% | NCI-H322M lung 77.4% | HOP-62 NSCLC 22.1% | NCI-H460 lung 82.2% | 786-0 renal 86.3% | COLO 205 colon 97.2% | DU-145 prostate 80.4% | K-562 leukemia 80.6% | MALME-3M melanoma 62.2% | MDA-MB-231 breast 61.2% | RXF 393 renal 66.7% | SF-268 CNS 60.9% | SF-295 CNS 76.5% | SF-539 CNS 81.1% | M14 melanoma 101%

CCN(CC)C(=O)C1(C)CCCC2(C)c3cc(OC(C)=O)ccc3CCC12 (configuration not stated)
inactive: NCI-H23 lung 84.3% | NCI-H226 lung 75.8% | NCI-H322M lung 83.5% | HOP-62 NSCLC 94.9% | NCI-H460 lung 90% | 786-0 renal 92% | COLO 205 colon 92% | DU-145 prostate 99.9% | K-562 leukemia 58.6% | MALME-3M melanoma 86.4% | MDA-MB-231 breast 103% | RXF 393 renal 92% | SF-268 CNS 86.5% | SF-295 CNS 85.1% | SF-539 CNS 89.2% | M14 melanoma 112%

CCCCN(CCCC)c1ccc(C(=O)O)cc1
inactive: NCI-H23 lung 98.1% | NCI-H226 lung 99.5% | NCI-H322M lung 98.4% | HOP-62 NSCLC 98% | NCI-H460 lung 104% | 786-0 renal 99.4% | COLO 205 colon 98.8% | DU-145 prostate 101% | K-562 leukemia 107% | MALME-3M melanoma 74% | MDA-MB-231 breast 120% | RXF 393 renal 105% | SF-268 CNS 101% | SF-295 CNS 97.7% | SF-539 CNS 109% | M14 melanoma 103%

O=C(O)COc1ccc([N+](=O)[O-])cc1Cl
inactive: NCI-H23 lung 108% | NCI-H226 lung 108% | NCI-H322M lung 99.8% | HOP-62 NSCLC 90.5% | NCI-H460 lung 108% | A549/ATCC NSCLC 100% | 786-0 renal 98.7% | DU-145 prostate 118% | K-562 leukemia 99.5% | MALME-3M melanoma 107% | MDA-MB-231 breast 115% | RXF 393 renal 108% | SF-268 CNS 109% | SF-539 CNS 98% | UACC-257 melanoma 91.6% | M14 melanoma 107%

Nc1ccc(N=Nc2ccccc2)c2cc(S(=O)(=O)O)ccc12
inactive: NCI-H23 lung 91.4% | NCI-H226 lung 103% | NCI-H322M lung 104% | HOP-62 NSCLC 92.4% | HOP-92 NSCLC 94.5% | NCI-H522 lung 88.5% | A549/ATCC NSCLC 99.3% | 786-0 renal 104% | COLO 205 colon 116% | DU-145 prostate 110% | K-562 leukemia 104% | MALME-3M melanoma 107% | MDA-MB-231 breast 109% | RXF 393 renal 97.2% | SF-268 CNS 98.8% | SF-295 CNS 103% | SF-539 CNS 101% | UACC-257 melanoma 97% | M14 melanoma 103%

CCC(C)(CC)c1ccc(O)c(C)c1
inactive: NCI-H23 lung 98.9% | NCI-H226 lung 98% | NCI-H322M lung 94.4% | HOP-62 NSCLC 101% | NCI-H460 lung 105% | 786-0 renal 94.8% | COLO 205 colon 105% | DU-145 prostate 114% | K-562 leukemia 114% | MALME-3M melanoma 99.8% | MDA-MB-231 breast 106% | RXF 393 renal 108% | SF-268 CNS 109% | SF-295 CNS 105% | SF-539 CNS 100% | M14 melanoma 99.7%
